This passage reports cytotoxicity results from PubChem BioAssay AID431 (Sanford-Burnham Center for Chemical Genomics, 2006).

Molecules are shown by their SMILES. In all, about 63,000 compounds went through this assay and about 1,100 (1.7%) were called active. The list comes from a sample in which actives are over-represented; it also holds similar structures and randomly drawn compounds. Potency and affinity values are given separately. Unmarked numbers belong to inactive results.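 How the source made its calls: active means compounds whose percent cytotoxicity in the single-dose primary screen, scaled between solvent and toxic-drug controls, exceeds 50; inactive means the rest.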

This assay can be described thus: cytotoxicity in KRAS-transformed pancreatic duct cells, primary screen, cell-based, fluorescence, HTS (AID 431).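 Further: 0% = DMSO solvent wells and 100% = doxorubicin-treated wells.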 To be noted: HPDE-C7K KRASV12 cells, Alamar Blue viability, 48 h; at 10 µM; active compounds read high.
As to `CCN(CC)CCCNC(=O)Cn1cc2c(n1)CCC(C)C2` (stereo not given), the cytotoxicity was 3.7%.
As to `c1ccc(Cn2nnnc2CN2CCN(Cc3ccc4c(c3)OCO4)CC2)cc1`, the cytotoxicity is -0.4%.
Take `CCOC(=O)C1CCCN(C(=O)c2ccc(CS(=O)(=O)Cc3ccccc3C)o2)C1` (stereo not given): the cytotoxicity is 16.4%.
Then `CCCCCCOC(=O)C(C#N)c1nc2ccccc2nc1N1CCN(C)CC1` (stereo not given), with 70.2% (active); and `O=C(COc1ccc2c(c1)OCO2)Nc1ccc2c(c1)oc1ccccc12`, with 2.3%.
Consider `OC(CCN1CCCCC1)(c1ccccc1)C1CCCCC1` (stereo not given), for which the cytotoxicity was 14.3%.
As to `COc1ccc(CCNC(=O)CN2CCN(c3cccc(Cl)c3)CC2)cc1OC`, the cytotoxicity was 8.7%.
Then `COC(=O)CCC(=O)Oc1ccc(OC(=O)CCC(=O)OC)cc1`, with 18.3%; and `CCOC(=O)c1c(CN2CCN(CCO)CC2)n(C)c2cc(Br)c(OC)cc12`, with 98.7% (active).
`O=C(O)c1cc(-c2ccccc2)nc2ccccc12`: the cytotoxicity was 2%.
For `COc1cccc(C(=O)c2sc(NC(C)C)nc2N)c1`, the cytotoxicity is 72.7% (active).
For the compound `CCOc1ccc(Nc2c3c(nc4ncnn24)CC(C)CC3)cc1` (stereo not given), the cytotoxicity is 4.3%.
Consider `COc1ccccc1-n1cnc2cc(NC(C)=O)ccc21`, for which the cytotoxicity was -14.9%.
Consider `Cc1ccc2c(c1)[nH]c1c(=O)n(CCCN3CCOCC3)cnc12`, for which the cytotoxicity was -20.9%.
Then `COC(=O)c1ccccc1NS(=O)(=O)c1ccc2c3c(cccc13)C(=O)N2`, with 20.3%; and `CCn1c(SCC(=O)NCc2ccco2)nc2cccnc21`, with -20.4%; and `Cn1nc(-c2ccc(Cl)cc2)c2cc(C(=O)NCCCN3CCCC3)sc21`, with 54.3% (active).
Then `COc1ccc(C(=O)Oc2ccc(C(C)=O)cc2)c(OC)c1`, with 3.6%; and `Cc1ccccc1Cn1ccc(NC(=O)c2cc3nc(-c4ccco4)cc(C(F)(F)F)n3n2)n1`, with 61.3% (active).
As to `COc1cccc(CN2CCNC(=O)C2CC(=O)O)c1OC` (stereo not given), the cytotoxicity is -4.6%.
Then `O=C(NCc1ccc(Cl)cc1)c1ccc(COCC(F)(F)F)o1`, with 7.2%.
Then `COc1ccc(C)cc1NC(=O)c1nnn(Cc2cc(C)ccc2C)c1N`, with -4%; and `O=S(=O)(c1cccc(-c2csc(-c3cccnc3)n2)c1)N1CCCCC1`, with -13.4%; and `CCOc1ccc(S(=O)(=O)Nc2cccnc2)cc1`, with 4.6%.
For `CCOC(=O)C1=C(N)Oc2cc(C)oc(=O)c2C1c1cccnc1` (stereo not given), the cytotoxicity is 4.4%.
In the case of `COC(=O)c1ccc2[nH]c(C)cc(=O)c2c1`, the cytotoxicity is -3.5%.
Then `Cc1onc(-c2c(F)cccc2Cl)c1C(=O)NCCc1ccc(S(N)(=O)=O)cc1`, with -7.2%; and `COc1ccccc1Oc1cc(C#N)c(C#N)cc1-n1nnc2ccccc21`, with -24.3%.
As for `CCN1C(=O)c2cccc3c(NC(=O)c4cccc(N5C(=O)CCC5=O)c4)ccc1c23`, the cytotoxicity was -10.7%.
Regarding `COc1ccc(-c2nsc3c(N4CCCC4)ncnc23)cc1`, the cytotoxicity was 11.5%.
In the case of `Cc1nc2ccccc2n1-c1ccccc1`, the cytotoxicity is -12.4%.
Turning to `COc1cc(NS(=O)(=O)c2cc(C)ccc2OC)c(OC)cc1Cl`, the cytotoxicity is 4%.
Regarding `COC(=O)CSc1nnc(CCc2nc3ccccc3[nH]2)n1C`, the cytotoxicity was -3.8%.
`Cc1nnc(SCC(=O)Nc2nsc(-c3ccccc3)n2)s1`: the cytotoxicity is 11.4%.
As to `N#CC1=C(N)Oc2cc(O)ccc2C1c1ccncc1` (stereo not given), the cytotoxicity is -1.3%.
For `COC(=O)c1[nH]c2c(c1C)C(=O)CC(c1cccs1)C2` (stereo not given), the cytotoxicity was 75.6% (active).
Take `Nc1cc(N)nc(SCCOc2ccccc2F)n1`: the cytotoxicity is -15.6%.
Take `COc1ccc(-c2oc3ncn4nc(Cc5ccccc5)nc4c3c2-c2ccc(OC)cc2)cc1`: the cytotoxicity is 57% (active).
In the case of `COc1ccc2oc(-c3ccccc3)c(C(N)=O)c2c1`, the cytotoxicity was -8.2%.
Turning to `COc1ccccc1NC(=O)CN1CCN(CC(=O)Nc2ccc(F)cc2)CC1`, the cytotoxicity was 11.3%.
As to `Cc1ccc(S(=O)(=O)NC(C)C(=O)NC2CCCCCC2)cc1` (stereo not given), the cytotoxicity is 1%.
Consider `Cc1cc(-c2cc(-c3ccc(Cl)cc3)nc(N)c2C#N)co1`, for which the cytotoxicity was 92% (active).
Turning to `CCc1nc(N2CCCC2)c(C#N)c2c1CCCC2`, the cytotoxicity was -11.1%.
For `O=C(Nc1ccncc1)c1ccc2c(c1)OCCO2`, the cytotoxicity was -6.9%.
Then `O=C(Nc1sc2c(c1C(=O)O)CCCC2)c1cccs1`, with 13.8%; and `OCCOCCN1CCN(C(c2ccccc2)c2ccc(Cl)cc2)CC1` (stereo not given), with 26.4%.
For `COc1cc(C)c(C#N)c(OC)n1`, the cytotoxicity was 0%.
Then `Cc1nnc(SCCn2c(N3CCN(C)CC3)nc3c2c(=O)[nH]c(=O)n3C)s1`, with -9.9%; and `Cc1ccc(C(c2nnnn2Cc2cccs2)N2CCN(C(=O)c3ccco3)CC2)cc1` (stereo not given), with 2%; and `CCOC(=O)c1ccc(N2C(=O)CC(NC3CCN(C(=O)c4ccc(F)cc4)CC3)C2=O)cc1` (stereo not given), with -19.3%.
On to `CCOC(=O)c1c(C)[nH]c(C)c1-c1ccccc1OC`, for which the cytotoxicity is -2.6%.
For `O=C(Cn1cccc1)Nc1ccc(F)cc1F`, the cytotoxicity was 1%.
On to `COCCOC(=O)C1=C(C)NC(SCC(=O)NC(C)(C)C)=C(C#N)C1c1ccco1` (stereo not given), for which the cytotoxicity was 2.3%.
With `Cc1ccc(C2c3c(oc4cc(C)c(C)cc4c3=O)C(=O)N2CCCN2CCOCC2)cc1` (stereo not given), the cytotoxicity was -5.4%.
On to `Cc1ccc(C(=O)N2CCCC2)cc1S(=O)(=O)Nc1ccccc1`, for which the cytotoxicity was -7%.
Consider `O=C(COC(=O)C(O)c1ccccc1)c1ccc2c(c1)OCCO2` (stereo not given), for which the cytotoxicity was -14.7%.
`CCN(CC(=O)NC1CCCCC1)S(=O)(=O)c1ccc(Cl)cc1`: the cytotoxicity is -13.6%.
With `CCCOC(=O)c1ccc(-c2c(C)noc2-c2ccc(OC)cc2O)o1`, the cytotoxicity is 1.5%.
Then `CCn1c(SCC(=O)Nc2nc3ccccc3s2)nnc1-c1ccc(OC)cc1`, with 78.6% (active); and `CCOc1ccccc1NC(=O)C1CCCN(S(=O)(=O)c2cccc3cccnc23)C1` (stereo not given), with 26.1%.
